What was measured:
Experiment in all cases: DAPPL (digital affinity profiling via proximity ligation, sequencing); 10 mM Tris-HCl pH 7.5, 50 mM NaCl, 1 mM DTT, 4% glycerol, room temperature, 30 min; GST-TFs on glutathione beads, 16-mer random dsDNA library, 0.1% formaldehyde crosslink after washing; high values mean tight binding
FEV = biological target: T1, FEV (Homo sapiens, UniProt Q99581 1-238); details: protein: recombinant; tags: N-terminal GST; dsDNA, one strand shown
T1 sequence: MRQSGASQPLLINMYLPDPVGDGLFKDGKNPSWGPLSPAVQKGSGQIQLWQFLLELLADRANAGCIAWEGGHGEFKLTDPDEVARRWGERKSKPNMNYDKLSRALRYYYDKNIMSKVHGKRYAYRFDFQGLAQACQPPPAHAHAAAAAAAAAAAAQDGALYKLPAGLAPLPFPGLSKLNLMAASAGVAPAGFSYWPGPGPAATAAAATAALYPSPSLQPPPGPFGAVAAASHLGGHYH
How it was run: (§1)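 Yeast served to express human transcription factors as GST fusions, which were then captured on glutathione beads and labelled with DNA barcodes. Pooled with a tag-only sample, they were incubated with 200 nmole of a 16-mer random double-stranded DNA library for 30 min at room temperature in Tris/NaCl/DTT/glycerol buffer, washed, crosslinked with 0.1% formaldehyde, ligated by proximity, amplified by PCR and sequenced. Dividing each hexamer's read frequency for a factor by its frequency for the tag-only sample gives the binding signal.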

ETV5 = ETV5 (Homo sapiens, UniProt P41161 1-510); details: protein: recombinant; tags: N-terminal GST; dsDNA, one strand shown
Chain of ETV5 (P41161 whole entry): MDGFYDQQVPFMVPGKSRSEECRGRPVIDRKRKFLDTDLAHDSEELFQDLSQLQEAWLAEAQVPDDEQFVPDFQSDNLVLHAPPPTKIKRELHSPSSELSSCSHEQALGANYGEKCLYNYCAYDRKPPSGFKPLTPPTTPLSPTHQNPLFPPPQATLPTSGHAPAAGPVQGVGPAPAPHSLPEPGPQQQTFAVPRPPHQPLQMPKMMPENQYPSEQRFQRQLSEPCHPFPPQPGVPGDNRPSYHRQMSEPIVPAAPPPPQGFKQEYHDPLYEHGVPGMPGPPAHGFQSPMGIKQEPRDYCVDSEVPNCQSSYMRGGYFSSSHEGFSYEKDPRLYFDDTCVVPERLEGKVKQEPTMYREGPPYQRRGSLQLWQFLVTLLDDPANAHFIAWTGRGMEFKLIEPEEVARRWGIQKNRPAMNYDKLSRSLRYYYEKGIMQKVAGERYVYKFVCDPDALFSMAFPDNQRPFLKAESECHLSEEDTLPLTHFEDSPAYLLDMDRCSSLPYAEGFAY
How it was run: as §1

HSF1 = HSF1 (Homo sapiens, UniProt Q00613 1-529); details: protein: recombinant; tags: N-terminal GST; chain copies: 3; dsDNA, one strand shown
Chain of HSF1 (Q00613 whole entry): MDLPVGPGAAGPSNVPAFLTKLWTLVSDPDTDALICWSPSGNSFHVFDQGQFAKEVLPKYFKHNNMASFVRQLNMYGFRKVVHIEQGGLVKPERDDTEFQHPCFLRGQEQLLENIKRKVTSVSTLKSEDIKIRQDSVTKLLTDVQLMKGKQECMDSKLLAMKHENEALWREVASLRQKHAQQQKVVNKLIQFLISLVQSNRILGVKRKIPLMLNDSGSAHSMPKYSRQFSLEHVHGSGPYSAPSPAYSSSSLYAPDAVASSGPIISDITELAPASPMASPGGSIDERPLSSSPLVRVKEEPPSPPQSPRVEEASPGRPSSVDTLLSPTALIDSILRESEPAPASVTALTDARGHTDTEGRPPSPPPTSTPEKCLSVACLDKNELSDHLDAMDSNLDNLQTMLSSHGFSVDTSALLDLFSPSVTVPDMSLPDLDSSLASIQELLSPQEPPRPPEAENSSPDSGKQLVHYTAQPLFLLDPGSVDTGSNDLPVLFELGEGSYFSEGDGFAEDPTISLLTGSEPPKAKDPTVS
How it was run: as §1

SPIC = biological target: T2, SPIC (Homo sapiens, UniProt Q8N5J4 1-248); details: protein: recombinant; tags: N-terminal GST; dsDNA, one strand shown
T2 sequence: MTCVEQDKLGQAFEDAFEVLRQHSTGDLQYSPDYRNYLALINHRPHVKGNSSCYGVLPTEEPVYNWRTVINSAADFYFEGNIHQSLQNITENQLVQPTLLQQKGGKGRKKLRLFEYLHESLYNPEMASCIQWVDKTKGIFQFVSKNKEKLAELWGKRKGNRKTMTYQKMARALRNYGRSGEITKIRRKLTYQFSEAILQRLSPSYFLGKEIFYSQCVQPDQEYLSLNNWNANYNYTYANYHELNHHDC
How it was run: as §1

ELF4 = ELF4 (Homo sapiens, UniProt Q99607 1-663); details: protein: recombinant; tags: N-terminal GST; dsDNA, one strand shown
Chain of ELF4 (Q99607 whole entry): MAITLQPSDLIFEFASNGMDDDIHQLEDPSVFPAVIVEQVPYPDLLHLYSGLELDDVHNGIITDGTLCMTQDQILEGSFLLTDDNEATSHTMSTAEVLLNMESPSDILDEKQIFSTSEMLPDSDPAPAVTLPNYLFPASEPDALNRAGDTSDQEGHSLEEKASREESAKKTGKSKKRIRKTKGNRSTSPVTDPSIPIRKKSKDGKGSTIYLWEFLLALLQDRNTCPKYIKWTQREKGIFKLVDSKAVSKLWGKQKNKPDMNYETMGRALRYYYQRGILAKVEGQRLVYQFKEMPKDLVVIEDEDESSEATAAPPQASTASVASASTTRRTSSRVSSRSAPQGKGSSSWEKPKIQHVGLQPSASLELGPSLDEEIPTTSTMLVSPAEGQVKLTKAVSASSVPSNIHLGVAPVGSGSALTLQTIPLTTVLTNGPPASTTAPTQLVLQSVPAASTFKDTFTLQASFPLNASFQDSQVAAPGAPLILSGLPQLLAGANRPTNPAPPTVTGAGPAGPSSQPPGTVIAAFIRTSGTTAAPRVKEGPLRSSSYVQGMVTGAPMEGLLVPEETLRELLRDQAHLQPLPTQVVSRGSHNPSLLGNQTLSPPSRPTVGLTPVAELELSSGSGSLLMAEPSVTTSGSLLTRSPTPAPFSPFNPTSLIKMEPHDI
How it was run: as §1

ELK4 = biological target: T3, ELK4 (Homo sapiens, UniProt P28324-2 1-405); details: protein: recombinant; tags: N-terminal GST; dsDNA, one strand shown
T3 sequence: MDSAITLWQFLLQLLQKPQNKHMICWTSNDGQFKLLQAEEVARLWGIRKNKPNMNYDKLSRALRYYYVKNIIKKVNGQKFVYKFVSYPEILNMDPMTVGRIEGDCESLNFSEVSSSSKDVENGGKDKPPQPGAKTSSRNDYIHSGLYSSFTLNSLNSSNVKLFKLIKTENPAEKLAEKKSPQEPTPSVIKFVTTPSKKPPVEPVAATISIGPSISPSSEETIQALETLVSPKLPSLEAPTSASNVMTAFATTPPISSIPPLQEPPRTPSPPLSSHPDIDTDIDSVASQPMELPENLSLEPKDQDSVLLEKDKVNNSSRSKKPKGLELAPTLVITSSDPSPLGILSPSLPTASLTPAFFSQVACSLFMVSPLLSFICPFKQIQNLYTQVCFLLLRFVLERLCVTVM
How it was run: as §1

ETV2 = biological target: T4, ETV2 (Homo sapiens, UniProt O00321 1-342); details: protein: recombinant; tags: N-terminal GST; dsDNA, one strand shown
T4 sequence: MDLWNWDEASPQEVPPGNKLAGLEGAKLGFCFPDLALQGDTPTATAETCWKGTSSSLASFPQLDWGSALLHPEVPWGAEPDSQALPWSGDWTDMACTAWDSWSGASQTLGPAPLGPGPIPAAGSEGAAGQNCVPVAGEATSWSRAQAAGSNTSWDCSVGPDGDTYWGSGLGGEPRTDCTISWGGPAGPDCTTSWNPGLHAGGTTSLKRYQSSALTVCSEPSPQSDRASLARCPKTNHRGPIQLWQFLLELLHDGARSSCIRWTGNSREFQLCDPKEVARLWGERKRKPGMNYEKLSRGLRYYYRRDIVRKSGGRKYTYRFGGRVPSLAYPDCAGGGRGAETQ
How it was run: as §1

ELF3 = biological target: T5, ELF3 (Homo sapiens, UniProt P78545 1-371); details: protein: recombinant; tags: N-terminal GST; dsDNA, one strand shown
T5 sequence: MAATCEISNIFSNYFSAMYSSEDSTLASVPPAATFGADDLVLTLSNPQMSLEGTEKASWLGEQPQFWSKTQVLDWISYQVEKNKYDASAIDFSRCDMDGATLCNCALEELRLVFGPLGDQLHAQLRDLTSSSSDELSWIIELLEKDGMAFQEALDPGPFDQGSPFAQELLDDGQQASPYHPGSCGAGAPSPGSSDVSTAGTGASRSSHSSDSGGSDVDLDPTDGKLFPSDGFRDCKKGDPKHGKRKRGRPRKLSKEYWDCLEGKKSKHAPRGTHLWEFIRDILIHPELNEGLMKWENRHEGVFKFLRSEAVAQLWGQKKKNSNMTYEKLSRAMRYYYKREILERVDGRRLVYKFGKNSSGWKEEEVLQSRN
How it was run: as §1

CRX = CRX (Homo sapiens, UniProt O43186 1-299); details: protein: recombinant; tags: N-terminal GST; dsDNA, one strand shown
Chain of CRX (O43186 whole entry): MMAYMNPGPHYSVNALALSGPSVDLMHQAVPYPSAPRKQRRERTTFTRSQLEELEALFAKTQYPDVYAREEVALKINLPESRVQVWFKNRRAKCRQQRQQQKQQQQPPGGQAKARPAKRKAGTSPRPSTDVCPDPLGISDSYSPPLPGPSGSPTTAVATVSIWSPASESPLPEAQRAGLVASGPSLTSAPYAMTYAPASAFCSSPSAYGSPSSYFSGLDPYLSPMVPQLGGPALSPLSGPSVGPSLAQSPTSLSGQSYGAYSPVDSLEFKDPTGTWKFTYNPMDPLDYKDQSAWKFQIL
How it was run: as §1

ETV1 = ETV1 (Homo sapiens, UniProt P50549 1-477); details: protein: recombinant; tags: N-terminal GST; dsDNA, one strand shown
Chain of ETV1 (P50549 whole entry): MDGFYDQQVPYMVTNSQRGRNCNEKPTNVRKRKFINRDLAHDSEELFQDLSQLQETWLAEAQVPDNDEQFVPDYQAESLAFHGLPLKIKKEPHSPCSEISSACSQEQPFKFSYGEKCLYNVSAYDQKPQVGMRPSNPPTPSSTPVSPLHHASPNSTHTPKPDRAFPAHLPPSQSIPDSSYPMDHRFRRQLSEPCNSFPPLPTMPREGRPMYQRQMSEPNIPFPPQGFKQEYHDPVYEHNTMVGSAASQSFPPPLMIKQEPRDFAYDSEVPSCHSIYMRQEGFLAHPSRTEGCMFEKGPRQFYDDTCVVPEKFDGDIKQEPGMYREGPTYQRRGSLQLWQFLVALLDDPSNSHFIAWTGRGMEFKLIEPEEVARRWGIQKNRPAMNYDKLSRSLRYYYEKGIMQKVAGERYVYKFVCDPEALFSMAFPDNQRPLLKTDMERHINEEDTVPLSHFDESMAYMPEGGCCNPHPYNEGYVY
How it was run: as §1

Row | Sequence | binding signal (FEV) | binding signal (ETV5) | binding signal (HSF1) | binding signal (SPIC) | binding signal (ELF4) | binding signal (ELK4) | binding signal (ETV2) | binding signal (ELF3) | binding signal (CRX) | binding signal (ETV1)
1 | TCTGTG | 1.07 fold enrichment (6-mer frequency, TF over GST control) | 1.08 fold enrichment (6-mer frequency, TF over GST control) | 1.05 fold enrichment (6-mer frequency, TF over GST control) | 1.34 fold enrichment (6-mer frequency, TF over GST control) | 1.2 fold enrichment (6-mer frequency, TF over GST control) | 1.21 fold enrichment (6-mer frequency, TF over GST control) | 1.1 fold enrichment (6-mer frequency, TF over GST control) | 1.07 fold enrichment (6-mer frequency, TF over GST control) | 1.09 fold enrichment (6-mer frequency, TF over GST control) | 1.16 fold enrichment (6-mer frequency, TF over GST control)
2 | ATACTC | 1.27 fold enrichment (6-mer frequency, TF over GST control) | 1.22 fold enrichment (6-mer frequency, TF over GST control) | 1.41 fold enrichment (6-mer frequency, TF over GST control) | 1.42 fold enrichment (6-mer frequency, TF over GST control) | 1.25 fold enrichment (6-mer frequency, TF over GST control) | 1.23 fold enrichment (6-mer frequency, TF over GST control) | 1.3 fold enrichment (6-mer frequency, TF over GST control) | 1.23 fold enrichment (6-mer frequency, TF over GST control) | 1.37 fold enrichment (6-mer frequency, TF over GST control) | 1.28 fold enrichment (6-mer frequency, TF over GST control)
3 | CATCGA | 1.05 fold enrichment (6-mer frequency, TF over GST control) | 1.17 fold enrichment (6-mer frequency, TF over GST control) | 1.42 fold enrichment (6-mer frequency, TF over GST control) | 1.06 fold enrichment (6-mer frequency, TF over GST control) | 1.12 fold enrichment (6-mer frequency, TF over GST control) | 1.06 fold enrichment (6-mer frequency, TF over GST control) | 1.16 fold enrichment (6-mer frequency, TF over GST control) | 1.04 fold enrichment (6-mer frequency, TF over GST control) | 1.05 fold enrichment (6-mer frequency, TF over GST control) | 1.05 fold enrichment (6-mer frequency, TF over GST control)
4 | ATGGCT | 1.33 fold enrichment (6-mer frequency, TF over GST control) | 1.29 fold enrichment (6-mer frequency, TF over GST control) | 1.32 fold enrichment (6-mer frequency, TF over GST control) | 1.42 fold enrichment (6-mer frequency, TF over GST control) | 1.32 fold enrichment (6-mer frequency, TF over GST control) | 1.34 fold enrichment (6-mer frequency, TF over GST control) | 1.41 fold enrichment (6-mer frequency, TF over GST control) | 1.33 fold enrichment (6-mer frequency, TF over GST control) | 1.48 fold enrichment (6-mer frequency, TF over GST control) | 1.29 fold enrichment (6-mer frequency, TF over GST control)
5 | GAATTC | 1.39 fold enrichment (6-mer frequency, TF over GST control) | 1.42 fold enrichment (6-mer frequency, TF over GST control) | 1.59 fold enrichment (6-mer frequency, TF over GST control) | 1.51 fold enrichment (6-mer frequency, TF over GST control) | 1.36 fold enrichment (6-mer frequency, TF over GST control) | 1.27 fold enrichment (6-mer frequency, TF over GST control) | 1.39 fold enrichment (6-mer frequency, TF over GST control) | 1.13 fold enrichment (6-mer frequency, TF over GST control) | 1.14 fold enrichment (6-mer frequency, TF over GST control) | 1.34 fold enrichment (6-mer frequency, TF over GST control)
6 | CTTTTA | 1.36 fold enrichment (6-mer frequency, TF over GST control) | 1.29 fold enrichment (6-mer frequency, TF over GST control) | 1.3 fold enrichment (6-mer frequency, TF over GST control) | 1.49 fold enrichment (6-mer frequency, TF over GST control) | 1.43 fold enrichment (6-mer frequency, TF over GST control) | 1.21 fold enrichment (6-mer frequency, TF over GST control) | 1.28 fold enrichment (6-mer frequency, TF over GST control) | 1.34 fold enrichment (6-mer frequency, TF over GST control) | 1.61 fold enrichment (6-mer frequency, TF over GST control) | 1.41 fold enrichment (6-mer frequency, TF over GST control)
7 | CTCTCC | 1.32 fold enrichment (6-mer frequency, TF over GST control) | 1.24 fold enrichment (6-mer frequency, TF over GST control) | 1.32 fold enrichment (6-mer frequency, TF over GST control) | 1.41 fold enrichment (6-mer frequency, TF over GST control) | 1.5 fold enrichment (6-mer frequency, TF over GST control) | 1.37 fold enrichment (6-mer frequency, TF over GST control) | 1.32 fold enrichment (6-mer frequency, TF over GST control) | 1.6 fold enrichment (6-mer frequency, TF over GST control) | 1.15 fold enrichment (6-mer frequency, TF over GST control) | 1.42 fold enrichment (6-mer frequency, TF over GST control)
8 | CTCAGC | 1.3 fold enrichment (6-mer frequency, TF over GST control) | 1.11 fold enrichment (6-mer frequency, TF over GST control) | 1.1 fold enrichment (6-mer frequency, TF over GST control) | 1.16 fold enrichment (6-mer frequency, TF over GST control) | 1.27 fold enrichment (6-mer frequency, TF over GST control) | 1.24 fold enrichment (6-mer frequency, TF over GST control) | 1.31 fold enrichment (6-mer frequency, TF over GST control) | 1.2 fold enrichment (6-mer frequency, TF over GST control) | 1.31 fold enrichment (6-mer frequency, TF over GST control) | 1.28 fold enrichment (6-mer frequency, TF over GST control)

From paper PMC7862700, “An all-to-all approach to the identification of sequence-specific readers for epigenetic DNA modifications on cytosine”
